The record followed here is PubChem BioAssay (EPA / NIEHS).

The source made the active and inactive calls. How the source made its calls: active means hit-call score of the fitted dose curve at least 0.9, where 1 is the maximum; inactive means score below 0.9.

Holding throughout (conditions): mRNA level, 48 h; actives raise or lower the signal
Read-out in experiment [1]: Heat shock 70 kDa protein 1 (HSPA1A), gene 3303
In words: LTEA_HepaRG_HSPA1A: Life Technologies and Expression Analysis (LTEA) Assay for Heat shock 70 kDa protein 1 (HSPA1A) using HepaRG (AID 2283502). The gist of the method: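 HSPA1A induction in human HepaRG liver cells is measured after 48 h of chemical treatment (100 uM maximum, 0.5% DMSO vehicle). Expression comes from qRT-PCR normalized to endogenous controls.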

Read-out in experiment [2]: Hypoxia-inducible factor 1-alpha (Homo sapiens) (UniProt Q16665)
In words: LTEA_HepaRG_HIF1A: Life Technologies and Expression Analysis (LTEA) Assay for Hypoxia-inducible factor 1 (HIF1A) Trancription factor using HepaRG (AID 2283503).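 Further: HIF1A transcript by TaqMan qRT-PCR normalized to ACTB GAPDH and POLR2A.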 An outline of the steps:
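HepaRG, 48 h exposure, 8-pt half-log series from 100 uM, 0.5% DMSO vehicle, duplicates. Readout: HIF1A transcript by qRT-PCR (Fluidigm array), housekeeping-normalised. Bidirectional curve fit vs DMSO baseline.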

Read-out in experiment [3]: 3-Hydroxy-3-Methylglutaryl-CoA Synthase 2 (HMGCS2), HMGCS2 (gene 3158)
Description: LTEA_HepaRG_HMGCS2: Life Technologies and Expression Analysis (LTEA) Assay for 3-Hydroxy-3-Methylglutaryl-CoA Synthase 2 (HMGCS2) using HepaRG (AID 2283504). The gist of the method:
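This steatosis marker was read as HMGCS2 mRNA change in HepaRG cells treated 48 h with up to 100 uM chemical. Normalisation used housekeeping genes; activity in either direction was fitted relative to 0.5% DMSO vehicle.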

Read-out in experiment [4]: HGF (gene 3082)
Description: LTEA_HepaRG_HGF: Life Technologies and Expression Analysis (LTEA) Assay for Hepatocyte Growth Facto (HGF) using HepaRG (AID 2283505). An outline of the steps: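 Using HepaRG monolayers kept in 0.5% DMSO, chemicals were tested in duplicate over eight half-log concentrations from 100 uM for 48 h. Endpoint: HGF mRNA change relative to DMSO, normalized to ACTB/GAPDH/POLR2A.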

Read-out in experiment [5]: Insulin Like Growth Factor 1 (IGF1), IGF1 (gene 3479)
In words: LTEA_HepaRG_IGF1: Life Technologies and Expression Analysis (LTEA) Assay for Insulin Like Growth Factor 1 (IGF1) using HepaRG (AID 2283506). The gist of the method:
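Using human HepaRG liver cells, IGF1 transcript induction or suppression is measured 48 h after dosing across eight concentrations capped at 100 uM. Values derive from bidirectional concentration-response fitting with DMSO as baseline.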

Read-out in experiment [6]: Intercellular Adhesion Molecule 1 (ICAM1), ICAM1 (gene 3383)
Description: LTEA_HepaRG_ICAM1: Life Technologies and Expression Analysis (LTEA) Assay for Intercellular Adhesion Molecule 1 (ICAM1) using HepaRG (AID 2283507). An outline of the steps:
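Using the human liver line HepaRG, compounds are tested in duplicate over 48 h at concentrations up to 100 uM. Expression is determined by TaqMan qRT-PCR, normalized to endogenous controls, and analysed relative to 0.5% DMSO vehicle.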

Read-out in experiment [7]: Insulin-like growth factor-binding protein 1 (IGFBP1), IGFBP1 (gene 3484)
Description: LTEA_HepaRG_IGFBP1: Life Technologies and Expression Analysis (LTEA) Assay for Insulin-like growth factor-binding protein 1 (IGFBP1) using HepaRG (AID 2283508). An outline of the steps: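 HepaRG, 48 h, 8 conc. (max 100 uM, half-log), duplicates, 0.5% DMSO. Readout: TaqMan qRT-PCR, ACTB/GAPDH/POLR2A normalisation. Fit: bidirectional vs DMSO.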

Read-out in experiment [8]: Interleukin 6 (IL6), IL6 (gene 3569)
In words: LTEA_HepaRG_IL6: Life Technologies and Expression Analysis (LTEA) Assay for Interleukin 6 (IL6) using HepaRG (AID 2283509). The gist of the method: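 HepaRG, ~100,000 cells/well, 48 h pre-culture; serum-free induction medium; cmpd 8-pt half-log from 100 uM, 0.5% DMSO, duplicate, 48 h. Lysis in RLT, TaqMan qRT-PCR; gain or loss vs DMSO.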

Read-out in experiment [9]: Interleukin 6 Receptor (IL6R), IL6R (gene 3570)
In words: LTEA_HepaRG_IL6R: Life Technologies and Expression Analysis (LTEA) Assay for Interleukin 6 Receptor (IL6R) using HepaRG (AID 2283510). The gist of the method:
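Concentration-response in human liver HepaRG cells: eight concentrations from 100 uM downward by half-logs, 48 h exposure, 0.5% DMSO vehicle. IL6R mRNA change measured by qRT-PCR and fitted in both directions relative to vehicle.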

Read-out in experiment [10]: Potassium channel subfamily K member 1 (KCNK1), KCNK1 (gene 3775)
Description: LTEA_HepaRG_KCNK1: Life Technologies and Expression Analysis (LTEA) Assay for Potassium channel subfamily K member 1 (KCNK1) using HepaRG (AID 2283511). The gist of the method: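 Gain or loss of KCNK1 mRNA is the read-out, quantified by qRT-PCR against three housekeeping genes after 48 h chemical treatment of human HepaRG liver cells. Concentrations ran from 100 uM downward in half-log steps, vehicle 0.5% DMSO.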

Read-out in experiment [11]: Keratin 19 (KRT19), KRT19 (gene 3880)
In words: LTEA_HepaRG_KRT19: Life Technologies and Expression Analysis (LTEA) Assay for Keratin 19 (KRT19) using HepaRG (AID 2283512). An outline of the steps:
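Readout is qRT-PCR of KRT19 mRNA, normalized to ACTB, GAPDH and POLR2A, from HepaRG cells treated 48 h with eight-point half-log dilutions topping at 100 uM. Activity in either direction is scored relative to 0.5% DMSO vehicle.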

Read-out in experiment [12]: JUN Transcription Factor, JUN (gene 3725)
In words: LTEA_HepaRG_JUN: Life Technologies and Expression Analysis (LTEA) Assay for JUN Transcription Factor using HepaRG (AID 2283513). An outline of the steps:
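Human HepaRG liver cells receive test chemicals in 0.5% DMSO for 48 h across an eight-point range topping at 100 uM. Expression changes in JUN are scored in both directions against the DMSO vehicle.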

Read-out in experiment [13]: Lipase C (LIPC), LIPC (gene 3990)
Description: LTEA_HepaRG_LIPC: Life Technologies and Expression Analysis (LTEA) Assay for Lipase C (LIPC) using HepaRG (AID 2283514). An outline of the steps:
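Read-out is LIPC transcript level by TaqMan qRT-PCR, normalized to three housekeeping genes, after 48 h chemical treatment of human HepaRG liver cells. Curves span eight concentrations topping at 100 uM; activity in either direction scored relative to 0.5% DMSO.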

Read-out in experiment [14]: Lipoprotein lipase (LPL), LPL (gene 4023)
In words: LTEA_HepaRG_LPL: Life Technologies and Expression Analysis (LTEA) Assay for Lipoprotein lipase (LPL) using HepaRG (AID 2283515). An outline of the steps:
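Read-out is LPL transcript level by qRT-PCR, normalized to three housekeeping genes and fitted bidirectionally against the DMSO control. Human HepaRG cells received chemicals for 48 h at up to 100 uM.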

Read-out in experiment [15]: MicroRNA 122 (MIR122), gene 406906
Description: LTEA_HepaRG_MIR122: Life Technologies and Expression Analysis (LTEA) Assay for MicroRNA 122 (MIR122) using HepaRG (AID 2283516). Further: the transcript read is the microRNA miR-122. The gist of the method: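 HepaRG, 48 h exposure, 8-pt half-log from 100 uM, 0.5% DMSO; TaqMan qRT-PCR; bidirectional fit vs DMSO.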

Read-out in experiment [16]: matrix metalloproteinase-10 (MMP10), MMP10 (gene 4319)
Description: LTEA_HepaRG_MMP10: Life Technologies and Expression Analysis (LTEA) Assay for matrix metalloproteinase-10 (MMP10) using HepaRG (AID 2283517). The gist of the method:
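Gain or loss of MMP10 mRNA is fitted relative to the 0.5% DMSO vehicle. The human hepatic line HepaRG receives a 48-hour serum-free exposure, in duplicate, with a maximum concentration of 100 uM.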

Read-out in experiment [17]: MYC, MYC (gene 4609)
In words: LTEA_HepaRG_MYC: Life Technologies and Expression Analysis (LTEA) Assay for MYC using HepaRG (AID 2283518). The gist of the method:
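Expression changes were scored by TaqMan qRT-PCR with ACTB, GAPDH and POLR2A normalization. Cultures in serum-free induction medium received duplicate 8-point concentration series, highest 100 uM, for 48 h; DMSO (0.5%) served as baseline.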

Read-out in experiment [18]: matrix metalloproteinase-3 (MMP3), MMP3 (gene 4314)
In words: LTEA_HepaRG_MMP3: Life Technologies and Expression Analysis (LTEA) Assay for matrix metalloproteinase-3 (MMP3) using HepaRG (AID 2283519). An outline of the steps: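 HepaRG, human; 48 h dosing, 8 conc. (max 100 uM, half-log), duplicate, 0.5% DMSO. Readout: MMP3 transcript by Fluidigm TaqMan qRT-PCR, ACTB/GAPDH/POLR2A-normalised. Gain or loss fitted vs DMSO.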

Read-out in experiment [19]: Paternally Expressed 10 (PEG10), PEG10 (gene 23089)
Description: LTEA_HepaRG_PEG10: Life Technologies and Expression Analysis (LTEA) Assay for Paternally Expressed 10 (PEG10) using HepaRG (AID 2283520).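 On AC50: differentiated HepaRG human liver cells in serum-free induction medium with 0.5% DMSO; PEG10 transcript by qRT-PCR normalised to ACTB GAPDH and POLR2A.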 An outline of the steps: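 Chemicals tested on HepaRG cells for 48 h, highest concentration 100 uM. PEG10 expression assessed by qRT-PCR relative to DMSO control.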

A word on the AC50: it is the concentration giving half of the maximal activity seen.

Hypoxia-inducible factor 1-alpha (Homo sapiens), sequence (Q16665 whole entry, looked up): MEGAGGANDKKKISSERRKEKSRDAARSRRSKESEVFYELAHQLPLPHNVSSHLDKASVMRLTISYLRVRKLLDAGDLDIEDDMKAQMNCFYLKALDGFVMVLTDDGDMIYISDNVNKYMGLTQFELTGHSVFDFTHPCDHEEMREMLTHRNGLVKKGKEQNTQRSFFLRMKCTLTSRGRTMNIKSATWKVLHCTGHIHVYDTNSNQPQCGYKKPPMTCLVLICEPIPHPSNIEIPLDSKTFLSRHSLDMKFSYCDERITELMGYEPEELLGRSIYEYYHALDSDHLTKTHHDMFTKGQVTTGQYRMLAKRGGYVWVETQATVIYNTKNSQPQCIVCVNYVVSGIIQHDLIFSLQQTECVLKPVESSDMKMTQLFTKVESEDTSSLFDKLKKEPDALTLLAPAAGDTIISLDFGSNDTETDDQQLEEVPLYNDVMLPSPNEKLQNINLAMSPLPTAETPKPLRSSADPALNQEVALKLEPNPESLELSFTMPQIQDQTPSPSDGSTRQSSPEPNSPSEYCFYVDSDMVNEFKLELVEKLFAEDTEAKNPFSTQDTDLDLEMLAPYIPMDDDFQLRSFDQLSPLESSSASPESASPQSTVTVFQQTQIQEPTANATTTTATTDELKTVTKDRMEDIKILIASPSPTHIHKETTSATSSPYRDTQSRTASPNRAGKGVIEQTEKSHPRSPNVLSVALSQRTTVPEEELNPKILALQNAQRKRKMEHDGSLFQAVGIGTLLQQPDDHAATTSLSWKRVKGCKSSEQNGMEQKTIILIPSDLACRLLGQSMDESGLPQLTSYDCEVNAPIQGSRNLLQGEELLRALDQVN

Regarding `Cc1cc(Cl)ccc1OCC(=O)O`, the outcome in experiment [1], in [2], in experiment [3], in experiment [4], in experiment [5] and in [6] was inactive. The outcome in [7], in experiment [8], in experiment [9], in experiment [10], in experiment [11] and in [12] was inactive. Moreover, the molecule was classed as inactive in experiment [13], in experiment [14], in experiment [15], in experiment [16], in experiment [17] and in [18]. For the same molecule, in experiment [19], the AC50 is 9.94 µM (active).

On to `COC(=O)C=C(C)OP(=O)(OC)OC`, for which the call in [1], in experiment [2], in [3], in experiment [4], in experiment [5] and in [6] was inactive. Also, the molecule was called inactive in [7], in experiment [8], in [9], in experiment [10], in [11] and in experiment [12]. Moreover, the call in experiment [13], in experiment [14], in experiment [15], in [16], in experiment [17] and in [18] was inactive. Moreover, the molecule was called inactive in experiment [19].

For `COc1ccc(C(c2ccc(OC)cc2)C(Cl)(Cl)Cl)cc1`, the AC50 in experiment [1] is 29.8 µM (active); in [3], 91.8 µM (active); in experiment [5] it was 56.5 µM (active); in experiment [7], 72.3 µM (active); in experiment [11] it was 74.2 µM (active); in experiment [13], 85.8 µM (active). Further, the AC50 in experiment [14] is 76.6 µM (active); in experiment [15] it was 79.4 µM (active); in experiment [17] it was 49.8 µM (active). Besides, the result in [2], in [4], in experiment [6], in experiment [8], in [9] and in [10] was inactive. Further, the molecule was called inactive in experiment [12], in experiment [16], in experiment [18] and in experiment [19].

As to `C=CC1(C)OC(=O)N(c2cc(Cl)cc(Cl)c2)C1=O` (centres undefined), the call in experiment [1], in experiment [2], in experiment [3], in experiment [4], in experiment [5] and in experiment [6] was inactive. Moreover, the outcome in experiment [7], in experiment [8], in [9], in experiment [10], in [11] and in [12] was inactive. For the same molecule, the molecule was classed as inactive in [13], in [15], in experiment [16], in [17] and in [18]. Also, the AC50 in [19] was 34.1 µM (active).

`Cc1c(F)c(F)c(COC(=O)C2C(/C=C(\Cl)C(F)(F)F)C2(C)C)c(F)c1F` (centres undefined): the molecule was classed as inactive in experiment [1], in experiment [2], in experiment [3], in experiment [4], in [6] and in experiment [7]. Further, the molecule was classed as inactive in experiment [8], in [9], in experiment [10], in experiment [11], in experiment [12] and in experiment [13]. Besides, the molecule was called inactive in experiment [14], in [15], in experiment [16], in [17], in experiment [18] and in experiment [19]. Further, the AC50 in experiment [5] is 69.4 µM (active).
